T1: UNK ZnF1-3 (human, UniProt Q9C0B0 31-174)
T1 sequence: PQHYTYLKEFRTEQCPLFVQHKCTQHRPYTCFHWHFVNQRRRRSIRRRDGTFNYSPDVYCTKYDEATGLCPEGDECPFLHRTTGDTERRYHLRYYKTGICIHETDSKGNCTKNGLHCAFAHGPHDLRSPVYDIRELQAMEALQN

B1: chr12:8945443:8945444:+_ENSMUSG00000020585_ENSMUST00000020909|mus_mus|motif|central (ssRNA)
RNA: GGGAGUUCUACAGUCCGACGAUCUGGAAACGUACAAAUGAGAAGCAUGCAACCAUCAUCUUCCACAGUCAAGUCAAACUGCGGUUUCUCUCUCUCUCCUGUUUCAUAGAGCUGGAAACUGCAGGUGUUAUACCCAACCUAUUCCAACAGAGGAUUGAGCAUCA
B2: 117863777_117864697_1263_CDS_ENSMUSG00000017715_ENSMUST00000132676|mouse|control|control (ssRNA)
RNA: GGGAGUUCUACAGUCCGACGAUCGCGGUCCUGGCGGUUGGUGAAGUAUGAGUCACUCAGGUUUGCACCACUCAGGAUGACGUUGUUGUCAAAGAGGUACACCUUGAUGUGCUGGAGGCCGAUGGUCUCAUUGAAGCGCUCAGGCAACAGAGGAUUGAGCAUCA
B3: chr6:41757443:41757444:+_ENSG00000214736_ENST00000398881|hu_mus|hu_hu_hu_mus_False|58_58 (ssRNA)
RNA: GGGAGUUCUACAGUCCGACGAUCGAACCGUGCAGAGGCAACAUCUCAGCCGACACUGGGGGAUGGGGGGGCAGUGGGAAACUAGGCAGGCAAGGAGAGGGAGUCAACUUCAGCUGCCACUCAGGUAGGAUCUUGUGGUCACAGCAACAGAGGAUUGAGCAUCA
B4: chr6:41757443:41757444:+_ENSG00000214736_ENST00000398881|hu_mus|hu_hu_hu_mus_False|28_38 (ssRNA)
RNA: GGGAGUUCUACAGUCCGACGAUCGAACCGUGCAGAGGCAACAUCUCAGCCGACACUGGGGGAUGGGGGGGCAGUGGGGGGGGGUUCAGGCAAGGAGAAGAAAAGUGCCCAUCUGAACACUCAGGUAGGAUCUUGUGGUCACAGCAACAGAGGAUUGAGCAUCA
B5: 53565353_53565853_12282_CDS_ENSG00000086758_ENST00000262854|human|control|control (ssRNA)
RNA: GGGAGUUCUACAGUCCGACGAUCCCCAUCAGCAAGGUGGGUCGUGGACUGCCGUAGGAUCUGGUUUAACACAGUGCGGUGAGUCUCUGCAAAGCGAAGGAACUUCUGUGUGUCAGGGGGCAGGCUUGAGGAGAUGUGCAUAGACAACAGAGGAUUGAGCAUCA
B6: chr6:41757443:41757444:+_ENSG00000214736_ENST00000398881|hu_mus|hu_hu_hu_mus_False|1_68 (ssRNA)
RNA: GGGAGUUCUACAGUCCGACGAUCGAACCGUGCAGAGGCAACAUCUCAGCCGACACUGGGGGAUGGGGGAACAAAAGGGGGGGGUUCAGGCAAGGAGAGGGAGUCAACUUCAGCUGCCACUCAGGUAGGAUCUUGUGGGGCACACAACAGAGGAUUGAGCAUCA
B7: chr6:41757443:41757444:+_ENSG00000214736_ENST00000398881|hu_mus|hu_hu_hu_mus_False|18_28 (ssRNA)
RNA: GGGAGUUCUACAGUCCGACGAUCGAACCGUGCAGAGGCAACAUCUCAGCCGACACUGGGGGAUGGGGGGGCAGUGGGGGGGGGUUCAGGCAAGGAGAGGGAGUCAACCCAUCUGAAUCAAACUUCAGGAUCUUGUGGUCACAGCAACAGAGGAUUGAGCAUCA
B8: chr10:77750680:77750681:-_ENSMUSG00000001211_ENSMUST00000139282|mus_hu|FALSE|FALSE (ssRNA)
RNA: GGGAGUUCUACAGUCCGACGAUCGCGGCGGUAGAGCUGCUUGCUGACCGGCCAGAGCGCCAGCGUGCACAGCUGGACGAAGUUGAUGACCAGACCACUCACCACGAAGACAAAGCCGACCAGCAGGUGCAGCACGAACUGGGUCAACAGAGGAUUGAGCAUCA
B9: chr15:43699750:43699751:-_ENSG00000067369_ENST00000382044|hu_hu|motif|central (ssRNA)
RNA: GGGAGUUCUACAGUCCGACGAUCACACUUCAGCACCGAGGCUGGGCAUGAGGGGUCCGUCACCACCACAUCAAAUACCCCGGAAGCAAUAUCUUUGUUAUGGGCACUUGAAUGGUGCUGCUUCACAGAGGCUGCACCACCAGUCAACAGAGGAUUGAGCAUCA
B10: chr6:41757443:41757444:+_ENSG00000214736_ENST00000398881|hu_mus|hu_hu_hu_mus_False|28_28 (ssRNA)
RNA: B4 RNA with A98G, A100G, A102G, A103U, G104C, U105A, G106A
B11: chr7:133639990:133639991:-_ENSMUSG00000032637_ENSMUST00000167759|mus_hu|FALSE|FALSE (ssRNA)
RNA: GGGAGUUCUACAGUCCGACGAUCGGUAGAGAGUUCUUUUACAUCUGUGGGGGCCAGGGAGAUCUUUGGAGAAGCUGGAGAAAUGGAGCCCACUCCAGGAUCUGAGACUGAUGAGGUCACAGGGAUGGAGGCUGAAGAGGUUGGCAACAGAGGAUUGAGCAUCA
B12: chr10:127876205:127876206:+_ENSMUSG00000025373_ENSMUST00000096386|mus_mus|FALSE|FALSE (ssRNA)
RNA: GGGAGUUCUACAGUCCGACGAUCGGGGCCACCGAGGCAACACAGACACCCUCUUGAGGCAGUGCCGUUCUGGAUCAGCAGAGCCAGACAGCAGCUUCCUGCUGAGUGUACGAACACCAGUGCUCUCACGCCCACCCCUUCCUUCAACAGAGGAUUGAGCAUCA
B13: 66332798_66333947_12362_CDS_ENSMUSG00000038664_ENSMUST00000042824|mouse|control|control (ssRNA)
RNA: GGGAGUUCUACAGUCCGACGAUCUUCACCACUUUCUGUCAAGGCCAUUGAGUGCCCAUCUGAGCCACAGGAAGUCACCAGCUGGGUCACCACAAAACCUUGUAGGGCUGAAAUCACAGUCAGCACAUGAAGGUCGUCUGAAUUCAACAGAGGAUUGAGCAUCA
B14: chr6:41757443:41757444:+_ENSG00000214736_ENST00000398881|hu_mus|hu_hu_hu_mus_False|1_38 (ssRNA)
RNA: GGGAGUUCUACAGUCCGACGAUCGAACCGUGCAGAGGCAACAUCUCAGCCGACACUGGGGGAUGGGGGGGCAGUGGGGGGGGGUUCAGGCAAGGAGAAGAAAAGUGCUUCAGCUGCCACUCAGGUAGGAUCUUGUGGGGCACACAACAGAGGAUUGAGCAUCA
B15: 112904347_112904467_7746_CDS_ENSMUSG00000036862_ENSMUST00000078482|mouse|control|control (ssRNA)
RNA: GGGAGUUCUACAGUCCGACGAUCUGUGGCCUCCAGGGUGAGCAGGGUGGAACCAGGGGGCAAAUCUUCAGACACAGCAACACGGUAGUGUGGCAAUGUGAAGCUUGGGGCAUGGUCAUUCUGGUCCUUCAGCUGCACAUGCACCAACAGAGGAUUGAGCAUCA
B16: chrX:40988281:40988282:+_ENSG00000124486_ENST00000378308|hu_mus|FALSE|FALSE (ssRNA)
RNA: GGGAGUUCUACAGUCCGACGAUCUUCAAUCUGUGGAGGAGCAUCACCUUGACCUUGCUCAUCAGGAGGAGUUGCAGGGGAAUUUUCAUUGGACGAAUCAGGCGAUGAAGUCUGAUUCUGUUGGAGGGGGGGCUGAGACUGUCCCAACAGAGGAUUGAGCAUCA
B17: chr6:17872010:17872011:+_ENSMUSG00000029534_ENSMUST00000127322|mus_mus|motif|central (ssRNA)
RNA: GGGAGUUCUACAGUCCGACGAUCUCACUGUCUCCUCUCUUCAGGAUGUGUUCUGGUGGGAGGAUUAAGCUUUUCAUUUCGGGUAGAUAUUUUGGCACGUGUGGAUUAAAUUCCACAGCUCUGUGGAUGGCUUCUACUGCAUUCCAACAGAGGAUUGAGCAUCA
B18: chr9:37441256:37441257:-_ENSG00000168795_ENST00000307750|hu_hu|FALSE|FALSE (ssRNA)
RNA: GGGAGUUCUACAGUCCGACGAUCAGGCCCAGCCUCUGGACUCAACAAAUAGGGGGCCUCACUCUCCAGCCUGCAGUCACUAGUGGUGUUUGGAAUAUUAUCAUCAUUGUUCUGAUUUGCAGUAAAGUUAUUUCCUCUGCUCUUCAACAGAGGAUUGAGCAUCA
B19: 80013064_80013876_841_CDS_ENSG00000169727_ENST00000578552|human|control|control (ssRNA)
RNA: GGGAGUUCUACAGUCCGACGAUCCUCAGGGAAGUCACAGUGAUCAAAGGAAGCCAGCAGGAGGCACUUGGCAGCCUGCUUGUACUUCCUGGCGGCCAGCUCUGCCAAGCCUGCGGCACACUUGAGCUUGGUGAGGAUGGCCUGCAACAGAGGAUUGAGCAUCA
B20: chrX:40988281:40988282:+_ENSG00000124486_ENST00000378308|hu_hu|FALSE|FALSE (ssRNA)
RNA: B16 RNA with U29G, A36U, A39G, A63U, A66G, A75C, C93A
B21: 5790880_5791000_6181_CDS_ENSG00000108021_ENST00000328090|human|control|control (ssRNA)
RNA: GGGAGUUCUACAGUCCGACGAUCGAAGUUCAACGACGACUCAUAGCCAUCUGUGGGAACAUCUUUUUUCCUGGUGUAACUACCUCUUAAAGUAUAAGAAUCCUCCAAAUCCAGUCUGGGAUUUCUACAAUCACCAAGCAGGUCCAACAGAGGAUUGAGCAUCA
B22: chr12:133780691:133780692:+_ENSG00000090612_ENST00000541009|hu_hu|motif|central (ssRNA)
RNA: GGGAGUUCUACAGUCCGACGAUCUCAUAUGGUUUUUCACCUGAAUGAGUUCUCAUGUGUAUAAUUAGGUAUGACUUGCUGCGGAAAGCUUUCCCACAUUCACUGCACCCAUAAGGCUUUUCCCCUGCAUGAGUUCGCUGAUGUCAACAGAGGAUUGAGCAUCA

Substitutions are numbered along the chain they refer to. Over roughly 24,000 sequences, “enrichment r” has its median near 0.99; the highest 2% begin near 3.7. Shown is part of a subset that was picked to be rich in the highest values.

The test deals with T1, UNK ZnF1-3. The test can be described thus: nsRBNS (natural sequence RNA bind-n-seq); RBNS binding buffer (assumed for nsRBNS): 25 mM Tris pH 7.5, 150 mM KCl, 3 mM MgCl2, 0.01% Triton X-100, 500 ug/ml BSA, 20 U/ml SUPERase-In, 4 C; UNK is unkempt and MSI1 is Musashi-1; names of the RNAs are library labels; protein concentration not given here; high values mean tight binding.
Take B1: the binding signal stood at 0.736 enrichment R.
With B2 the figure was 0.897 enrichment R; with B3, 2.2 enrichment R.
Next, B4: 3.96 enrichment R; B5: 1.49 enrichment R; B6: 3.16 enrichment R.
Next, B7: 5.1 enrichment R; B8: 0.809 enrichment R.
For the molecule B9, the binding signal was determined as 0.852 enrichment R.
For B10, the binding signal turned out to be 5.01 enrichment R.
Next, B11: 2.03 enrichment R; B12: 1.13 enrichment R.
Next, B13: 0.824 enrichment R; B14: 4.72 enrichment R; B15: 1.43 enrichment R.
Next, B16: 1.31 enrichment R; B17: 0.937 enrichment R.
Consider B18, for which the binding signal was found to be 0.924 enrichment R.
With B19 the figure was 0.285 enrichment R; with B20, 1.24 enrichment R.
The molecule B21 showed a binding signal of 1.18 enrichment R.
In the case of B22, the binding signal came to 0.705 enrichment R.
